# Source: PubChem BioAssay
# ADAM10 inh: inhibits human ADAM10. inhibition, % at 7 µM. AID 720582. 0.62% of 370,000 active. recombinant ADAM10, EDANS/DABCYL FRET peptide cleavage, 3 h;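 active = inhibition above a per-campaign cutoff equal to the mean of compounds falling between control-based bounds plus 3 SD, cut at about 20% in these data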;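 also: 0% = DMSO wells while the 100% control is not disclosed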
# FAS-TE inh: blocks the thioesterase domain of human fatty acid synthase; 0.67% of 360,000 active; inhibition, % at 15 µM; recombinant FAS-TE, OMFH fluorogenic substrate, fluorescence endpoint; P49327;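 active = compounds whose normalised, plate-corrected inhibition of enzyme fluorescence in the single-dose primary screen is 50% or more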;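 also: 0% = DMSO with enzyme and 100% = substrate without enzyme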
# GRIN3A LBD mod: NR3A (human) ligand-binding domain modulation; NR3A LBD differential scanning fluorimetry, Tm shift; 0% = protein alone, 100% = glycine-bound protein; Tm shift relative to glycine control, % at 25 µM; 2.5% of 340,000 active;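 active = melting temperature shift of at least 10% of the positive control shift, at one fixed dose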
# ADAM17 inh: ADAM17 inhibition, QFRET primary screen | AID 720648 | P78536 | recombinant ADAM17, EDANS/DABCYL FRET peptide cleavage | inhibition, % at 6.95 µM | 0.83% of 370,000 active;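 active = inhibition above the mean of compounds lying between control limits plus 3 SD, set per campaign, cut at about 8.5% in these data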;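 also: 0% = DMSO-only wells as the low control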
# sPLA2-III inh: Blocks human group III sPLA2 activity; Q9NZ20; QFRET BODIPY PC-A2 liposome hydrolysis, fluorescence; inhibition, % at 12.2 µM; 0.56% of 370,000 active;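 active = inhibition above mean plus 3 SD of compounds lying within the high and low control bounds, cut at about 19% in these data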;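 also: 0% = median of test compound wells and 100% = no enzyme DMSO wells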
# Target sequence (Q9NZ20 whole entry, looked up): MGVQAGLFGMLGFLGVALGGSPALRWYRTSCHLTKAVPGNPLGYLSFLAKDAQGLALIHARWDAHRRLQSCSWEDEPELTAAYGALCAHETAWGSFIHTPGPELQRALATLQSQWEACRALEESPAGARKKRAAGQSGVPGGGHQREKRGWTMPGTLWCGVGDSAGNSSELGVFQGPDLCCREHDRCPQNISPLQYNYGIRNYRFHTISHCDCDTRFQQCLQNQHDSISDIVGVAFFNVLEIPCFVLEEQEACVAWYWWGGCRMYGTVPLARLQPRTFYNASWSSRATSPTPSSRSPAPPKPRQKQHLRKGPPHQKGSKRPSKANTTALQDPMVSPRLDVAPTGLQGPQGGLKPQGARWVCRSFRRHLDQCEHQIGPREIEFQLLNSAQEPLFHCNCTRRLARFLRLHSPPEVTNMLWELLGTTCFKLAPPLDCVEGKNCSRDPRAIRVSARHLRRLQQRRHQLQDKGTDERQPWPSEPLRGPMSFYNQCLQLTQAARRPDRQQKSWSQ
# * hit, by the source's call; . = not tested or not shown. Shown are actives, neighbours in structure and some others; about 4.3% of the full set was active somewhere.
SMILES,ADAM10 inh,FAS-TE inh,GRIN3A LBD mod,ADAM17 inh,sPLA2-III inh
CCC(CC)c1nnc(NC(=O)c2ccc(N3CCCCC3)c([N+](=O)[O-])c2)s1,-2.0,21.8,-7.2,-2.9,1.8
O=S(=O)(c1ccc(Cl)s1)N1CCC(c2cn3ccccc3n2)CC1,-159.5,.,.,-51.3,-10.5
C=CCN1[C@@H](C)COc2cc(F)ccc2S1(=O)=O,-4.7,.,.,-6.4,5.3
Cc1c(/C=N/NC(=O)c2ccc(O)cc2)c2ccccn2c1C(=O)c1ccc(F)cc1,-2.0,-0.6,17.7*,-2.8,-8.4
Cc1cnc(NC(=O)c2cc3c(s2)CCCC3)s1,0.4,1.5,22.8*,1.8,3.6
O=[N+]([O-])c1cccc2ccc(/C=C/c3ccc(F)cc3)nc12,14.8,33.7,24.4*,5.9,-5.1
O=C(O)CC/C(=C\c1ccc(N2CCOCC2)c([N+](=O)[O-])c1)c1nc2ccccc2s1,8.9,-5.2,4.5,3.8,-30.5
S=C(NCCc1ccccc1)N/N=C/c1cccc(Cl)c1Cl,3.9,29.0,0.5,0.6,-0.2
C/C(=N/NC(=O)c1cc2ccccc2cc1O)C1C(=O)c2ccccc2C1=O,13.1,28.6,9.1,4.6,28.6*
COC(=O)c1ccc(C(=O)OC)c(NC(=O)COC(=O)CC2CC3CCC2C3)c1 (configuration not stated),-12.9,27.9,18.7*,-3.0,7.6
COC(=O)[C@]12CCCCC=C1N(Cc1ccc(OC)cc1)C(=O)[C@@H]2CC(=O)N1CCOCC1,-1.0,.,.,1.4,3.0
COc1ccc(N=C2NC(=O)/C(=C/c3ccc(O)c(OC)c3)S2)cc1,12.9,-6.0,19.8*,2.9,-38.1
C[C@H](O)[C@@H]1CN2CCc3ccc(N4CCOCC4)cc3[C@@H]2C[C@@H]1N(C)C(=S)NCCc1ccccc1,-5.1,.,.,-2.1,1.1
COc1ccc(C)cc1NC(=O)C1CCCN(S(=O)(=O)c2ccc3[nH]c(=O)ccc3c2)C1 (configuration not stated),-1.8,1.2,14.8*,-3.1,1.2
COc1cc(NCCCn2ccc(NC(=O)OCc3ccccc3)nc2=O)cc(OC)c1OC,-12.9,-6.3,16.8*,-2.8,12.9
COc1ccc(S[C@]2(C(=O)N3CCCC3)CC(=O)N(C(=O)/C=C/c3ccccc3)[C@@H]2c2ccc(OC)cc2)cc1,5.4,.,.,2.3,-4.2
COc1ccc(CC(=O)NNC(=O)COc2ccc(C)cc2)cc1S(=O)(=O)N1CCOCC1,-6.0,-3.0,10.1*,-5.7,5.4
COC(=O)[C@@]12CCCCC=C1N(CCc1ccc(Cl)cc1)C(=O)[C@H]2CC(=O)NCC12CC3CC(CC(C3)C1)C2,-0.9,.,.,-4.1,1.1
COC(=O)[C@H](Cc1ccccc1)NC(=O)NCC1CCCO1 (some centres not stated),3.3,-2.8,14.2*,-0.7,-0.9
CCCCS(=O)(=O)CC(COc1ccccc1)OC(=O)c1ccccc1 (configuration not stated),-2.7,16.8,13.6*,-0.4,-24.1
O=C(CSCc1c(F)cccc1Cl)NCc1cccnc1,-3.9,-9.2,11.5*,-0.6,3.1
CCOC(=O)NC(=O)/C(N=Nc1ccc(C(F)(F)F)cc1)=C(\C)O,5.0,-2.0,154.0*,1.8,-1.5
CCOc1ccc(NC(=O)CC2C(=O)N(C)C(=S)N2Cc2ccc3c(c2)OCO3)cc1 (configuration not stated),16.7,29.6,12.2*,5.8,-67.1
COc1ccc2[nH]cc(CCNC(=O)c3ccc([N+](=O)[O-])cc3)c2c1,1.1,24.1,12.1*,-4.9,-28.5
Cc1ccc(S(=O)(=O)N(C)[C@H]2C[C@H]3c4cc(-c5ccccc5C)ccc4CCN3C[C@H]2[C@H](C)O)cc1,-13.7,.,.,-2.0,4.6
SMILES,ADAM10 inh,FAS-TE inh,GRIN3A LBD mod,ADAM17 inh,sPLA2-III inh
Cc1c(C(=O)Nc2ccc3oc(-c4cccnc4)nc3c2)oc2ccccc12,-30.1,-0.2,16.0*,-8.4,2.7
Cc1ccc(NC(=O)c2ccc(Nc3ccccc3F)nc2)cc1,-9.3,8.0,30.4*,1.7,-2.4
Cc1cc(C)nc(NS(=O)(=O)c2ccc(NC(=O)COc3ccccc3F)cc2)n1,-9.7,-1.6,-0.1,-9.4,-6.2
O=[N+]([O-])c1ccc(O)c(/C=N\N=C2c3ccccc3-c3ccccc32)c1,0.0,7.0,14.3*,-6.3,11.7
O=C(C1CCCO1)N1N=C(c2ccc(Br)cc2)CC1c1ccco1 (configuration not stated),-0.2,19.3,15.5*,-1.3,-6.2
CC1CCc2c(sc(/N=C/c3cccnc3)c2C(N)=O)C1 (configuration not stated),-11.3,1.2,11.0*,-5.1,-1.6
CNC(=O)c1cc(S(=O)(=O)Nc2ccc(C)cc2C)ccc1C,-2.7,-0.5,14.1*,0.8,1.2
O=C(CCSc1ccccc1)NCC1CCCO1 (configuration not stated),-2.0,-10.5,17.4*,-2.6,10.8
N#CC1CC(c2ccc([N+](=O)[O-])cc2)=NN1c1ccc([N+](=O)[O-])cc1 (configuration not stated),-9.7,-84.5,19.6*,-2.7,-0.2
O=C(NCc1ccco1)/C(=C/c1ccccc1F)NC(=O)c1ccccc1,1.7,-4.6,13.7*,-2.9,8.3
CC(=O)n1cc(/C=N/NC(=O)c2ccc([N+](=O)[O-])cc2)c2ccccc21,5.1,20.6,21.4*,-1.9,0.8
Cc1ccc(-n2nnnc2-c2cnc3ccc(Cl)cc3c2-c2ccccc2)cc1,1.4,21.6,-2.8,6.8,12.0
CCC(=O)NC(c1ccccc1OC)c1ccc2cccnc2c1O (configuration not stated),.,0.5,-4.5,.,.
COc1ccccc1C=NNC(=O)NN=Cc1ccccc1OC,-8.3,6.0,-1.2,-2.3,3.3
COc1ccc(S[C@]2(C(=O)N3CCOCC3)CC(=O)N(C(=O)CCc3ccccc3)[C@@H]2c2ccc(OC)cc2)cc1,15.3,.,.,6.7,-9.7
Cc1cc(Oc2ccccc2)nc(SCC(=O)Nc2ccccc2)n1,-0.2,7.8,-0.2,1.4,-11.6
CCOC(=O)CSc1nnc(Cc2ccccc2)n1-c1cccc(Cl)c1,.,-0.6,733.0*,.,.
O=C(O)c1ccccc1NS(=O)(=O)c1ccc(NN=Cc2cccc(Cl)c2)c([N+](=O)[O-])c1,-1.4,6.4,31.9*,1.7,-18.3
C=CCCC1(CCC)C(=O)/C(=C(\O)c2ccccc2)C(=O)C(CCC)=C1OC (configuration not stated),-4.2,.,.,0.1,3.0
CCOC(=O)C(Oc1ccc2c(-c3ccccc3)cc(=O)oc2c1C)c1ccccc1 (configuration not stated),3.1,23.1,13.7*,-2.7,-2.2
CCN(CC)C(=O)CC[C@H]1CC[C@]2(CCCN(C(=O)c3ccno3)C2)O1,-0.8,.,.,0.7,-1.1
Cc1[nH]n(-c2ccccc2)c(=O)c1/C=C1\C=NN=C1c1ccccc1,7.5,-5.6,-5.0,3.0,-6.7
O=C(Nc1cccc(F)c1)Nc1cnccn1,-17.9,-4.6,21.1*,-4.5,-0.8
O=C(Nc1ccccc1Br)C(=O)N1CCCC1,-6.4,-8.2,-1.3,-4.0,2.5
Cc1c(Cc2ccccc2)c(=O)oc2c(O)c(O)ccc12,-81.7,15.3,10.1*,-30.8,-7.3
O=c1c2ccccc2nc(-c2ccccc2)n1O,-16.0,-2.2,-0.2,-2.5,12.7
Cc1ccc(OCc2nnc(SCC(=O)Nc3ccccc3-c3ccccc3)n2Cc2ccco2)cc1,13.3,.,.,7.9,-15.8
Cc1ccc(NC(=O)CSc2nnc(NC(=O)c3ccc(S(=O)(=O)N4CCOCC4)cc3)s2)cc1,5.4,-16.4,28.2*,-1.3,-6.9
Fc1ccc(NC(=S)NCCc2ccc(Cl)cc2)cc1,-4.1,7.5,22.6*,3.3,13.3
CC1CC(CCC(=O)NC(=S)Nc2ccc(Cl)cn2)C(=O)O1 (configuration not stated),-4.9,-7.1,15.7*,-3.9,-1.2
